PubChem BioAssay AID1822 (The Scripps Research Institute Molecular Screening Center, 2009)
“And” between values parts separate entries of the source, which are not always exact repeats. Equal values may be shown once. Among all 290,000 compounds or so, about 3,500 (1.2%) were called active. For the sample, actives were picked, then their nearest neighbours and some compounds at random. Unmarked numbers belong to inactive results.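 How the source made its calls: active means inhibition above the campaign mean inhibition over all tested compounds plus 3 SD (cut at about 28% in these data); inactive means the rest.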

Tested on: M18 aspartyl aminopeptidase (Plasmodium falciparum 3D7)
Assay: PfM18AAP inhibitors, malaria aminopeptidase, primary screen, biochemical, QFRET, recombinant enzyme (AID 1822);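 further: 0% = plate median of test compound wells and 100% = 2 mM ZnCl2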
Conditions: H-Glu-NHMec fluorogenic cleavage, at 7.35 µM, stronger effect = higher value

Row | SMILES | inhibition
1 | CN(C(=O)CC1C(=O)NCCN1Cc1ccc(F)cc1Cl)C1CCCCC1 (centres undefined) | -5.56%
2 | CCOc1cc(C(=O)O)ccc1OCCOc1ccccc1 | 9.32%
3 | O=C(Nc1nsc(-c2ccccc2)n1)c1ccncc1 | -9.47%
4 | Cc1ccccc1CN1CCC(C(=O)Nc2ccc(Oc3cccnc3)cc2)CC1 | 0.98%
5 | S=C(NCCc1ccccc1)N1CCCCC1 | -5.18%
6 | COc1ccc(-c2csc(Cc3nc(O)cs3)n2)cc1 | 8.2%
7 | CCOc1ccc(S(=O)(=O)NCc2ccc3c(c2)OCO3)cc1C | -10.2%
8 | COc1cc(C2/C(=C(\O)c3ccc4c(c3)CC(C)O4)C(=O)C(=O)N2Cc2ccco2)ccc1O (centres undefined) | 45.6% (active)
9 | CSc1ccc(CCNC(=O)CS(=O)(=O)Cc2nc(-c3ccccc3F)oc2C)cc1 | -0.36%
10 | COc1ccc2c(CC(=O)N3CCc4cc(OC)c(OC)cc4C3)coc2c1 | 3.64%
11 | O=C(OCc1ccc([N+](=O)[O-])cc1)C1CC(=O)N(Cc2ccccc2Cl)C1 (centres undefined) | -11.3%
12 | COc1ccc(C(=O)NNC(=O)c2cnccn2)cc1[N+](=O)[O-] | 28.7% (active)
13 | COc1cc(/C=C2/C(=O)NN(c3ccc(F)cc3)C2=O)cc([N+](=O)[O-])c1O | 9.62%
14 | COc1cccc(N(C(=O)CNC(=O)c2ccco2)C(C(=O)NC2CCCCC2)c2cccnc2)c1 (centres undefined) | 9.7%
15 | COc1cc(S(=O)(=O)Nc2ncn[nH]2)ccc1Cl | 51.4% (active)
16 | O=c1[nH]n2c(=O)c3c([nH]c2c1N=Nc1ccccc1)CCC3 | 31.3% (active)
17 | O=C(NCc1ccncc1)C1CCN(C(=O)c2cccc(Cl)c2)CC1 | -1.77%
18 | O=C(Nc1ccc2sc3ccccc3c(=O)c2c1)c1ccccc1Cl | 3.74%
19 | CCCC(C(=O)NC1CCCC1)N(C(=O)Cn1nnc(-c2ccc(C)o2)n1)c1cccc(O)c1 (centres undefined) | -0.55%
20 | O=C(c1ccccc1F)N1CCN(S(=O)(=O)c2ccc(Br)cc2)CC1 | 1.79%
21 | CCOC(=O)/C(C#N)=C/c1ccc(N2CCCCC2)cc1 | 0.72%
22 | Cc1cc(C)nc(N/N=C/c2c(C)oc3ccccc23)n1 | -6.94%
23 | Cc1cc(NC(=O)CCC(=O)N(Cc2ccccc2)C(C(=O)NC2CCCC2)c2ccc(C)o2)no1 (centres undefined) | 8.33%
24 | COc1cc(/C=N/NC(=S)Nc2cccnc2)cc(OC)c1O | 44.8% (active)

Row | SMILES | inhibition
25 | CC(=O)NS(=O)(=O)c1ccc2c(c1)Cc1cc(S(=O)(=O)NC(C)=O)ccc1-2 | 10.3%
26 | Cc1cc(NS(=O)(=O)c2ccc(NC(=O)C(C)Oc3cccc(C)c3C)cc2)nc(C)n1 (centres undefined) | 1.85%
27 | O=C(COc1ccccc1Cl)Nn1cnnc1 | 31% (active)
28 | COc1cc(Cl)ccc1OCc1cc(C(=O)N2CC[C@@H]3CCCC[C@H]3C2)no1 | -8.61%
29 | O=c1c2ccccc2[nH]c(=S)n1CCN1CCC(=C(c2ccc(F)cc2)c2ccc(F)cc2)CC1 | -3.53%
30 | CN(c1ccc(O)cc1)c1nc(-c2cccnc2)cs1 | 7.5%
31 | CCOC(=O)c1c(-c2ccccc2)oc2cc(Br)c(O)c(C=O)c12 | 28.4% (active)
32 | CSc1n[nH]c(=S)n1N | 32.7% (active)
33 | COc1ccc(NS(=O)(=O)c2cc(C(=O)Nc3ccccc3C(=O)O)ccc2C)cc1 | 1.9%
34 | Cc1[nH][nH]c(=O)c1N=Nc1ccccc1 | -5.94%
35 | O=C(CN1CCN(c2cccc(Cl)c2)CC1)Nc1ccc(S(=O)(=O)N2CCOCC2)cc1 | -3.74%
36 | O=C(CSc1nc2cccnc2n1Cc1ccccc1)N1CCc2ccccc21 | -2.92%
37 | O=C(CN1CCCC1)Nc1sc2c(c1C(=O)Nc1ccccc1)CCCC2 | 7.15%
38 | Cc1ccc(Nc2nnc(SCC(=O)c3cc4ccccc4o3)s2)cc1C | 6.69%
39 | O=C(O)C1CCC(CNS(=O)(=O)c2ccc(Br)cc2)CC1 (centres undefined) | -15.2%
40 | ClC1(Cl)CC1CSc1ncn[nH]1 (centres undefined) | 34.4% (active)
41 | Cc1ccc(-n2c(C)cc(/C=C(\C#N)C(=O)NCC3CCCO3)c2C)cc1 (centres undefined) | -10.2%
42 | CC(C)OC(=O)c1c(NC(=O)c2ccco2)sc2c1CCCC2 | -7.19%
43 | CN(C)c1ccc(CNC(=O)CN2C(=O)COc3ccc(S(=O)(=O)N4CCCC4)cc32)cc1 | 4.42%
44 | CC(C)c1ccc(NC(=O)[C@@H](NC(=O)N2CC(=O)Nc3ccccc32)C(C)C)cc1 | -1.48%
45 | O=c1c(/C=N/O)coc2ccc(Cl)cc12 | 8.13%
46 | COc1ccc(C(=O)NC2CC(C)(C)Cc3c2cnn3-c2ccccc2)c(OC)c1 (centres undefined) | 0.86%
47 | O=C(Nc1ccccc1)Nc1nnc(COc2ccccc2F)s1 | -2.7%
48 | O=C(OCC1O[C@@H](OC(=O)c2cc(O)c(O)c(O)c2)[C@@H](OC(=O)c2cc(O)c(O)c(O)c2)[C@@H](OC(=O)c2cc(O)c(O)c(O)c2)[C@@H]1OC(=O)c1cc(O)c(O)c(O)c1)c1cc(O)c(O)c(O)c1 (some centres undefined) | 41.3% (active)

Row | SMILES | inhibition
49 | C=CCc1cccc(/C=N/NC(=O)COc2ccc(-n3cnnn3)cc2)c1O | 11.8%
50 | COC(=O)c1c(NC(=O)C2CC(C)=C(C)CC2C(=O)O)sc2c1CCCCC2 (centres undefined) | -0.05%
51 | Cc1nc2ccccc2n1CC(=O)N/N=C/c1cccnc1 | 0.09%
52 | COc1ccc2c(c1)C(C)=CC(C)(C)N2C(=O)CNCc1ccc2c(c1)OCO2 | 12.3%
53 | CC(=O)c1ccc(NC(=O)CCc2nnc3ccc(NCc4ccco4)nn23)cc1 | 46.3% (active)
54 | Cc1cc(=O)[nH]c(S)c1C#N | 31.9% (active)
55 | Cc1cc2oc(=O)cc(CN(C)Cc3ccc(OC(F)F)cc3)c2cc1Cl | -5.26%
56 | CC(=O)Nc1ccc(NC(=O)CC2CCCC2)cc1 | -1.31%
57 | O=c1nc(N/N=C/c2ccco2)cn[nH]1 | 52.8% (active)
58 | Cc1ccsc1C(=O)N[C@@H](C)c1nnc2ccccn12 | -8.31%
59 | CC(C)CCN(C(=O)c1csnn1)C(C(=O)NC1CCCC1)c1ccccc1 (centres undefined) | 5.8%
60 | COc1ccc(N(Cc2cc3ccc(C)cc3[nH]c2=O)S(=O)(=O)c2ccccc2)cc1 | 6.49%
61 | O=C(CCCN1C(=O)/C(=C/c2cccs2)SC1=S)Nc1ccc(O)cc1 | 1.87%
62 | Cc1nc(Cl)cc(N/N=C/c2ccccc2)n1 | 1.31%
63 | Cc1ccc(/C=N/NC(=S)Nc2cccc(S(=O)(=O)N(C)C)c2)o1 | 9.59%
64 | CCN1CCN(C(=O)C2CCN(S(=O)(=O)c3cc(Cl)ccc3Cl)CC2)CC1 | -5.08%
65 | COc1cc(/C=N/Nc2nn3cnnc3c3ccccc23)cc(OC)c1OC | 43.6% (active)
66 | CCC(C)(C)NC(=O)C(c1ccc(O)cc1)N(Cc1ccco1)C(=O)CCC(=O)Nc1ccccn1 (centres undefined) | -14.9%
67 | O=S(=O)(c1ccc(-c2ccno2)s1)N1CCCCC1 | 11%
68 | COCCn1c(SCc2nnc(-c3ccc(OC)c(OC)c3)o2)nc2sc3c(c2c1=O)CCC3 | -13.2%
69 | Cc1ccc(C)n1NC(=O)c1ccc([N+](=O)[O-])cc1 | 3.79%
70 | CSc1ccc(S(=O)(=O)NCc2ccc(Cl)cc2)cc1 | 5.25%
71 | CS(=O)(=O)N(CC(=O)N1CCCCCC1)c1cccc(Cl)c1Cl | -10.9%
72 | CC1CCN(C(=O)C2CCN(S(=O)(=O)N3CCC4(CC3)OCCO4)CC2)CC1 | -6.53%

Row | SMILES | inhibition
73 | Cc1cccc(C(=O)Nc2ccc(C(=O)N/N=C/c3cccc(C)n3)cc2)c1 | -3.2%
74 | CCOC(=O)[C@H]1[C@H]2COc3cc(OC)ccc3[C@@H]2N2C(=O)N(c3ccc(Br)cc3)C(=O)[C@@]12C | 8.12%
75 | CC(C)(C)N(Cc1ccccc1)C(=O)c1ccncc1 | 2.34%
76 | COc1ccc(Cl)cc1S(=O)(=O)N1CCN(CC(=O)C(C)(C)C)CC1 | -1.35%
77 | CCOC(=O)c1c(-c2ccccc2)oc2ccc(OCC(N)=O)cc12 | 4.97%
78 | O=C1CSC(=S)N1c1ccc(O)cc1 | 8.71%
79 | S=c1[nH]nc2c3c4c(sc3ncn12)CCCC4 | 38.3% (active)
80 | O=C(Nc1ccccc1)/C(=C\c1ccco1)NC(=O)c1ccco1 | 8.12%
81 | O=C(NNC(=O)c1ccco1)Nc1ccccc1 | 48.6% (active)
82 | Cn1cncc1COC(=O)c1ccc(Cl)cc1 | -13.9%
83 | O=C(Nc1ccnn1C1CCN(Cc2cccc(OCCO)c2)CC1)C1CCCC1 | -3.2%
84 | N=c1c2c3c(sc2ncn1N)CCCC3 | 2.91%
85 | CCc1nn(CCCN2CCN(c3cccc(Cl)c3)CC2)c(=O)n1CCOc1ccccc1 | 8.14% and 7.54%
86 | O=C(Nc1ccc(F)cc1)C1CCCN(S(=O)(=O)c2ccc(-n3cnnn3)cc2)C1 (centres undefined) | -11.3%
87 | CCn1nc(C)c(CNC(=O)C2CCC(=O)N(Cc3cccc(F)c3)C2)c1C (centres undefined) | -1.99%
88 | CCN(C(=O)CSc1ncn[nH]1)c1cccc2ccccc12 | 19%
89 | COc1ccc(OCc2n[nH]c(=S)n2N)cc1 | 32.5% (active)
90 | Cc1ccsc1/C=N/Nc1ccc(Cl)nn1 | 38.9% (active)
91 | COc1ccccc1C(=O)N(C1=NC(C)CS1)c1ccc(Cl)cc1 (centres undefined) | -8.55%
92 | COc1cccc(/C=N/Nc2ccc(Cl)nn2)c1 | 18.6%
93 | O=C1C(=O)N(CCCO)C(c2ccccc2)/C1=C(\O)c1ccc(Br)cc1 (centres undefined) | -0.04%
94 | CC(C)Cn1c(=O)c2ccccc2n2c(CCC(=O)NCc3ccccn3)nnc12 | -6.62%
